From PubChem BioAssay AID1159580 (chemical genetic matrix, 2015)
In all, about 5,500 compounds went through this assay and about 2,000 (36%) were called active. Inconclusive results (about 18%) are left out. Rule as the data show it: active = normalized growth mostly below about 0.91 (no sharp cut-off); inconclusive = no clear call, values can overlap the other calls; inactive = mostly above about 0.92. The list shows a part of the results.

Test: chemical genetic growth profiling, strain panel (AID 1159580);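 also: tested at 20 µM; growth read once vehicle control cultures reached saturation at 30 °C; 1 = growth at the plate median or of vehicle wells; lower values mean less growth of the strain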
Conditions: S. cerevisiae deletion strains, growth OD

Measured: normalized growth

CC(C)c1cccc(O)c(=O)c1
active: locus YAL021C, strain ccr4, stronger effect = lower value 0.0678 | locus YAL026C, strain drs2, stronger effect = lower value 0.0622 | locus YAL030W, strain snc1, stronger effect = lower value 0.0616 | locus YBL061C, strain skt5, stronger effect = lower value 0.0689 | locus YBR009C, strain hhf1, stronger effect = lower value 0.0635 | locus YBR023C, strain chs3, stronger effect = lower value 0.0691 | locus YBR171W, strain sec66, stronger effect = lower value 0.0935 | locus YBR231C, strain swc5, stronger effect = lower value 0.0694 | locus YBR279W, strain paf1, stronger effect = lower value 0.0689 | locus YCL011C, strain gbp2, stronger effect = lower value 0.0593 | locus YCL016C, strain dcc1, stronger effect = lower value 0.0739 | locus YCL069W, strain vba3, stronger effect = lower value 0.0926 | locus YCR088W, strain abp1, stronger effect = lower value 0.0649 | locus YDL005C, strain med2, stronger effect = lower value 0.0881 | locus YDL040C, strain nat1, stronger effect = lower value 0.0703 | locus YDR001C, strain nth1, stronger effect = lower value 0.0642 | locus YDR069C, strain doa4, stronger effect = lower value 0.0633 | locus YDR137W, strain rgp1, stronger effect = lower value 0.0985 | locus YDR159W, strain sac3, stronger effect = lower value 0.0917 | locus YDR195W, strain ref2 0.166 | locus YDR297W, strain sur2, stronger effect = lower value 0.0622 | locus YDR334W, strain swr1, stronger effect = lower value 0.0664 | locus YDR335W, strain msn5, stronger effect = lower value 0.0638 | locus YDR392W, strain spt3, stronger effect = lower value 0.0887 | locus YEL003W, strain gim4, stronger effect = lower value 0.0581 | locus YEL037C, strain rad23, stronger effect = lower value 0.0615 | locus YEL061C, strain CIN8 (second series), stronger effect = lower value 0.0653 | locus YER015W, strain faa2, stronger effect = lower value 0.0615 | locus YER016W, strain bim1, stronger effect = lower value 0.067 | locus YER111C, strain swi4, stronger effect = lower value 0.0815 | locus YER155C, strain BEM2 (second series), stronger effect = lower value 0.0927 | locus YFR010W, strain ubp6, stronger effect = lower value 0.072 | locus YGL167C, strain pmr1, stronger effect = lower value 0.091 | locus YGL173C, strain kem1, stronger effect = lower value 0.0718 | locus YGL227W, strain vid30, stronger effect = lower value 0.0687 | locus YGL240W, strain doc1, stronger effect = lower value 0.0871 | locus YGL253W, strain hxk2, stronger effect = lower value 0.0611 | locus YHR013C, strain ard1, stronger effect = lower value 0.113 | locus YHR027C, strain rpn1, stronger effect = lower value 0.0609 | locus YHR030C, strain SLT2, stronger effect = lower value 0.126 | locus YHR079C, strain IRE1, stronger effect = lower value 0.146 | locus YHR142W, strain chs7, stronger effect = lower value 0.0743 | locus YJL092W, strain hpr5, stronger effect = lower value 0.0677 | locus YJL095W, strain BCK1 (second series), stronger effect = lower value 0.0581 | locus YJL095W, strain BCK1, stronger effect = lower value 0.145 | locus YJL115W, strain asf1, stronger effect = lower value 0.0902 | locus YJL129C, strain trk1, stronger effect = lower value 0.0856 | locus YJL154C, strain vps35, stronger effect = lower value 0.0621 | locus YJL164C, strain tpk1, stronger effect = lower value 0.0686 | locus YJL166W, strain qcr8, stronger effect = lower value 0.0625 | locus YJR066W, strain TOR1, stronger effect = lower value 0.0572 | locus YKL160W, strain elf1, stronger effect = lower value 0.0788 | locus YKR026C, strain gcn3, stronger effect = lower value 0.0743 | locus YKR091W, strain srl3, stronger effect = lower value 0.0697 | locus YLL001W, strain dnm1, stronger effect = lower value 0.0706 | locus YLL026W, stronger effect = lower value 0.0634 | locus YLL041C, strain sdh2, stronger effect = lower value 0.0616 | locus YLR027C, strain aat2, stronger effect = lower value 0.0581 | locus YLR113W, strain HOG1, stronger effect = lower value 0.217 | locus YLR221C, strain rsa3, stronger effect = lower value 0.059 | locus YLR258W, strain gsy2, stronger effect = lower value 0.0639 | locus YLR262C, strain YPT6 (second series), stronger effect = lower value 0.0819 | locus YLR320W, strain mms22, stronger effect = lower value 0.0828 | locus YLR342W, strain FKS1, stronger effect = lower value 0.0743 | locus YLR357W, strain rsc2, stronger effect = lower value 0.136 | locus YLR370C, strain arc18, stronger effect = lower value 0.0652 | locus YLR384C, strain iki3, stronger effect = lower value 0.0711 | locus YML120C, strain ndi1, stronger effect = lower value 0.0618 | locus YMR058W, strain fet3, stronger effect = lower value 0.0629 | locus YMR125W, strain sto1, stronger effect = lower value 0.0871 | locus YMR129W, stronger effect = lower value 0.0613 | locus YMR205C, strain PFK2, stronger effect = lower value 0.091 | locus YMR231W, strain pep5, stronger effect = lower value 0.0803 | locus YNL071W, strain lat1, stronger effect = lower value 0.0663 | locus YNL183C, strain NPR1, stronger effect = lower value 0.0186 | locus YNL209W, strain ssb2, stronger effect = lower value 0.0585 | locus YNL248C, strain rpa49, stronger effect = lower value 0.0753 | locus YNL322C, strain KRE1 (second series), stronger effect = lower value 0.068 | locus YNR049C, strain mso1, stronger effect = lower value 0.0605 | locus YOR001W, strain rrp6, stronger effect = lower value 0.0684 | locus YOR070C, strain gyp1, stronger effect = lower value 0.123 | locus YOR080W, strain dia2, stronger effect = lower value 0.0682 | locus YOR083W, strain WHI5, stronger effect = lower value 0.0692 | locus YOR106W, strain vam3, stronger effect = lower value 0.0676 | locus YOR231W, strain MKK1, stronger effect = lower value 0.134 | locus YOR265W, strain rbl2, stronger effect = lower value 0.0639 | locus YOR270C, strain vph1, stronger effect = lower value 0.101 | locus YOR290C, strain snf2, stronger effect = lower value 0.0651 | locus YPL051W, strain arl3, stronger effect = lower value 0.0708 | locus YPL078C, strain atp4, stronger effect = lower value 0.0754 | locus YPL106C, strain sse1, stronger effect = lower value 0.111 | locus YPL240C, strain hsp82, stronger effect = lower value 0.0667 | locus YPL256C, strain CLN2, stronger effect = lower value 0.121
